# In PubChem BioAssay (NCI):
# About 83,000 compounds went through this panel and 20% of them were active in at least one assay; those are over-represented in the sample as a whole.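 The test compound was applied at a single concentration to cells in 96-well plates for 48 hours, and percent growth was recorded.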 Values without a mark were called inactive. Activity calls are given as the source filed them. Rule for the calls: active = growth percent below 10; inactive = the rest.
# How the values were obtained:
# Test in all cases: NCI-60 one-dose screen, 48 h (100 = growth as untreated, 0 = no growth, -100 = all killed)
# Details in all cases: 10 µM unless noted
# [1] = system: RPMI-8226 leukemia
# [2] = system: OVCAR-8 ovarian
# [3] = system: OVCAR-5 ovarian
# [4] = system: OVCAR-4 ovarian
# [5] = system: SK-OV-3 ovarian
# [6] = system: IGROV1 ovarian
# [7] = system: OVCAR-3 ovarian
# [8] = system: HS 578T breast
# [9] = system: NCI/ADR-RES ovarian
# [10] = system: T-47D breast
# [11] = system: MDA-MB-435 melanoma
# [12] = system: SW-620 colon
# [13] = system: MCF7 breast
# [14] = system: HCT-116 colon
# [15] = system: HCC-2998 colon
# [16] = system: KM12 colon
# [17] = system: BT-549 breast
SMILES,growth [1],growth [2],growth [3],growth [4],growth [5],growth [6],growth [7],growth [8],growth [9],growth [10],growth [11],growth [12],growth [13],growth [14],growth [15],growth [16],growth [17]
O=C1NC(=Nc2ccc(Cl)cc2)S/C1=C\c1cn(-c2ccccc2)nc1-c1ccccc1,83.3%,75.1%,98.6%,0.154% (active),104%,79.7%,89.2%,71%,91.6%,47.4%,90.1%,75.2%,69.1%,63.8%,100%,97.5%,–
Cc1ccccc1NC(=O)N/C(N)=N/c1nc(-c2cccc([N+](=O)[O-])c2)cs1,34.1%,67.3%,76.3%,56.5%,57.2%,37.1%,26.9%,11.2%,2.74% (active),35.7%,-19.7% (active),31.1%,22.4%,20.6%,39.6%,31.2%,–
Cc1ccc(C(=NN=C(N)N)c2ccc(C)cc2)cc1,1.96% (active),6.75% (active),30.8%,31.2%,-10.8% (active),5.38% (active),-34.8% (active),32.4%,6.63% (active),20.3%,-39% (active),28.4%,2.04% (active),–,–,1.93% (active),–
Cc1cc(=O)[nH]c(N=Nc2c(O)[nH]c3ccccc23)n1,105%,104%,105%,118%,112%,92.8%,112%,–,108%,105%,114%,110%,93.2%,104%,107%,108%,99.3%
COc1ccccc1N1C(=O)/C(=C/C2=Cc3ccccc3OC2)SC1=S,91.4%,102%,99.2%,83.2%,95.2%,97.2%,101%,94.6%,109%,89.7%,97.8%,95.4%,95.5%,84.9%,102%,99.6%,–
N#Cc1nc(C#N)c(Sc2ccccc2)c(Sc2ccccc2)c1Sc1ccccc1,0.263% (active),3.62% (active),-71.3% (active),-11.9% (active),-10.3% (active),-67.9% (active),-87.7% (active),55.2%,20.3%,-71.7% (active),-14.2% (active),-67.2% (active),-72.1% (active),-30.7% (active),-85.4% (active),-85.2% (active),–
CC(=O)O[C@]1(C(C)=O)CCC2C3C[C@H](C)C4=CC(=O)CC[C@]4(C)C3CC[C@@]21C (stereo partly specified),58.9%,91.7%,90.6%,93%,81.9%,81.6%,115%,–,79.6%,95.3%,104%,112%,90.1%,83.6%,106%,103%,63.6%
c1csc(-c2c3ccc(=[N+]4CCCCC4)cc-3oc3cc(N4CCCCC4)ccc23)c1,-39.1% (active),-33.5% (active),-83.1% (active),-54.3% (active),-89% (active),-67.1% (active),-96.9% (active),-20.7% (active),-38.9% (active),-60.7% (active),-46.5% (active),-76% (active),-57.2% (active),-97.1% (active),-94.2% (active),-92.9% (active),–
COc1cc(N2C(=O)c3nccnc3C2=O)cc(OC)c1OC,97.6%,104%,109%,105%,103%,98.2%,120%,104%,104%,96.9%,107%,104%,95.7%,–,–,110%,–
COc1ccc(-c2[nH]c(=S)n(C(CC3(C)NCC(=O)N3n3c(-c4ccccc4)cc(C)nc3=S)c3ccc(OC)cc3)c(=O)c2Br)cc1 (stereo unspecified),-7.13% (active),71.2%,83.4%,54.9%,62.4%,50.6%,67.5%,40.7%,80.3%,22.8%,57.4%,37.2%,16.5%,21.8%,61.2%,37%,–
CCN(CC)S(=O)(=O)c1cccc(-c2ccc3c(NC(=O)C4CC4)n[nH]c3c2)c1,11% [6.25 µM],14.7% [6.25 µM],51.6% [6.25 µM],18.7% [6.25 µM],28.6% [6.25 µM],34.7% [6.25 µM],17.3% [6.25 µM],23.8% [6.25 µM],79.7% [6.25 µM],–,7.53% [6.25 µM] (active),26.1% [6.25 µM],6.78% [6.25 µM] (active),11.9% [6.25 µM],43.9% [6.25 µM],12.6% [6.25 µM],1.05% [6.25 µM] (active)
CCCCc1ccc(Nc2ccc(Nc3ccc(CCCC)cc3S(=O)(=O)O)c3c2C(=O)c2ccccc2C3=O)c(S(=O)(=O)O)c1,52%,99.8%,97.8%,99.9%,91.5%,-16.9% (active),103%,–,107%,106%,84.6%,98.6%,86.9%,106%,117%,96.9%,94%
CS(=O)(=O)c1ccc(Nc2nc(N[C@H]3CCCC[C@H]3N)nc3cc[nH]c(=O)c23)cc1,62.9%,13.6%,-6.49% (active),-3.9% (active),32.8%,1.3% (active),-45.2% (active),22.2%,102%,-3.45% (active),-4.07% (active),6.42% (active),5.47% (active),-2.19% (active),-13.1% (active),0.908% (active),–
CC1(C)CC(=O)CC2(C1)N=C(N)Nc1nc3ccccc3n12 (stereo unspecified),94.4%,104%,98.7%,91.7%,101%,90.5%,111%,137%,106%,106%,104%,109%,89.4%,96.8%,–,108%,–
COc1ccc(Nc2nnc(SCc3ccccc3F)s2)cc1,71.6%,100%,92.8%,99.4%,90.9%,8.8% (active),111%,98%,99.1%,85.8%,99%,109%,90.6%,103%,106%,94.6%,–
CCc1c2c(nc3ccc(OC(=O)OCc4ccc(B5OC(C)(C)C(C)(C)O5)cc4)cc13)-c1cc3c(c(=O)n1C2)COC(=O)[C@]3(O)CC,8.86% (active),0.492% (active),-16% (active),11.1%,3.1% (active),6.81% (active),-17.5% (active),20.7%,-0.875% (active),7.4% (active),–,5.3% (active),2.63% (active),14.5%,2.03% (active),0.859% (active),–
O=C1Nc2ccccc2/C1=C/c1cn(C(=O)c2ccc(Cl)cc2)c2ccccc12,74.5%,95.1%,110%,78.3%,104%,72.7%,98.7%,106%,104%,–,110%,102%,59.1%,–,–,40.9%,96.4%
O=C(NCCCNc1cc(-c2cn(-c3ccccc3)nc2-c2cccc(O)c2)ccn1)c1ccc(F)cc1,-9.31% (active),36.1%,58%,39.8%,30.1%,45.8%,38.4%,-16.7% (active),19%,-10.8% (active),-67.7% (active),5.38% (active),13.7%,10.8%,-60% (active),12%,–
Cc1ccc(-c2cc(-c3cccnc3)[nH]c(=O)c2C#N)cc1,101%,103%,107%,103%,114%,106%,106%,102%,105%,95.6%,103%,102%,94.7%,115%,102%,101%,–
